Screens (PubChem)
The list is not random: actives were taken first. Their share in the collection is about 1.3%.
BRCA1 expr up: increases BRCA1 expression | AID 624202 | 380,000 tested, 1.1% active | Potency, µM (titrated, usually from 46.1 µM), hits mostly activators | MCF7-BRCA1-FFLuc reporter, luminescence, 48 h; response scale: scaled: vehicle 0%, 10 µM genistein 100%; note: nearly all actives have a fitted effect of over 80% in size
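Reporter cells (MCF7, BRCA1 promoter-firefly luciferase) received library compounds across a concentration series for 48 h. End-point luminescence was measured and concentration-effect curves derived after normalization.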
PTAP TSG101 blk: blocks PTAP/TSG101 interaction to inhibit HIV-1 budding. Potency, µM (highest dose often 115 µM), most hits filed as inhibitors. 340,000 tested, under 10 active. Fluorescence polarization, FITC-PTAP peptide / Tsg101 binding. Q99816; active = well fitted inhibition curve with a large enough effect in the main read-out, with a control signal flat, not every such curve was filed as active; inconclusive = small, poorly fitted or top-dose-only effect, or effect the other way, or a change in a side signal; inactive = no such curve, though single readings can be large or run the other way
Target sequence (Q99816 whole entry, looked up): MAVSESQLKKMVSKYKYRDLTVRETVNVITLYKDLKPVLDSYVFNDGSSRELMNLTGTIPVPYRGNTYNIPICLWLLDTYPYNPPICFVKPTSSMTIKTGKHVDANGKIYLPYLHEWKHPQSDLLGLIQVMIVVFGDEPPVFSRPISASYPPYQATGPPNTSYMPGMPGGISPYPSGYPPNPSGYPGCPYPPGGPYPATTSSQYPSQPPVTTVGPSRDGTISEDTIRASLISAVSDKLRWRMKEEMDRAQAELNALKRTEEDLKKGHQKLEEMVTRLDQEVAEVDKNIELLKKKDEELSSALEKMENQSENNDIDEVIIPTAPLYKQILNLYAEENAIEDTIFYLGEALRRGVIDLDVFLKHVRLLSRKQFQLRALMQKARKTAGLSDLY
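Steps: Tsg101 binding domain dispensed (10 uM final), compounds pinned in DMSO, FITC-labeled PTAP-motif peptide added (50 nM final); after 20 min binding at room temperature, polarization measured.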
TRPML1 inh: blocks the human TRPML1 channel; Q9GZU1; TRPML1-inducible cells, Ca2+ dye fluorescence, FDSS; stronger effect = lower value; inhibition of EC80 agonist-evoked calcium signal; activity change, negative = inhibition, % (no concentration beside the values); 390,000 tested, 0.02% active; in the data active = activity change below about -50%; inconclusive = between about -30% and that limit;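 note: stimulus is agonist 54-4 at its EC80 concentration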
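TRPML1-DL cells, Tet-induced overnight (~16 h, 37 °C) at 1,500 cells/well, were loaded with Ca8 no-wash dye plus quencher for 45-90 min at room temperature. Compounds were pinned during FDSS kinetic reading; agonist 54-4 at EC80 (4 uM final) then added.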
IL2 activator: activators of IL-2; IL-2 activation reporter assay, cell-based qHTS; stimulated with anti-CD3/CD4/CD28 beads; in transgenic mouse T cells; activation, % (series mostly up to about 46 µM); 360,000 tested, 0.065% active; in the data active = activation above about 50%; inconclusive = mostly about 30% to 49%
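First, unstimulated transgenic mouse T cells were exposed to compound for 60 min. Next, anti-CD3/anti-CD4-coated beads with anti-CD28 were added. Finally, after 18 h at 37 degrees C, EGFP and DsRed were imaged.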
TRPML1 ag: activates the human TRPML1 channel; TRPML1-expressing cells, Ca2+ dye fluorescence, FDSS; activation, % (no concentration beside the values); 410,000 tested, 0.12% active; in the data active = activation above about 50%; inconclusive = mostly about 30% to 49%
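Tetracycline-induced TRPML1-DL cells are seeded and incubated overnight before loading with a no-wash Ca2+ dye and quencher. Agonist activity is taken from the 110 s fluorescence read following compound pin-transfer on an FDSS, before EC80 54-4 challenge.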
PKM2 act: increases activity of human pyruvate kinase M2 | P14618 | purified PKM2, Kinase-Glo ATP luminescence, activation; response scale: 0% is enzyme alone, no compound | Potency, µM (highest dose often 57.5 µM), usual class: activators | 260,000 tested, 0.34% active | AID 1631; note: nearly all actives have a fitted effect of over 55% in size
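hPK-M2, >95% pure; 0.1 mM ADP / 0.5 mM PEP final; imidazole pH7.2 buffer w/ 7 mM MgCl2, 50 mM KCl; 1 h RT; Kinase-Glo lum. Intermediate enzyme activity for dual inhibitor/activator qHTS.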
HeLa tox: counter-screen for pyruvate kinase M2 activators: HeLa cytotoxicity | shares compounds with PKM2 act | HeLa viability, CellTiter-Glo ATP luminescence, 24 h | activity change, negative = cytotoxicity, % at 57.5 µM | 230 tested, under 10 active
Of the large screens only hits and unclear results are named; the others gave an inactive call (follow-up assays come after a bar, where shown). Unless noted, calls come from the whole dose curve; as a rule, active = well fitted curve in the direction sought with a large enough effect; inconclusive = small, poorly fitted or top-dose-only effect, or another doubt; inactive = no such curve, though single readings can be large; an effect the other way counts as inactive or inconclusive.

CC(=O)c1ccc(N2CCN(c3ncnc4c3nc3n4CCCC3)CC2)cc1	none (no result: BRCA1 expr up, PTAP TSG101 blk, IL2 activator, PKM2 act)
Cn1c2ccccc2c2nnc(SC3CCOC3=O)nc21 (stereo not given)	PKM2 act 14µM | HeLa tox inactive
Cc1cc2c(s1)c1cnn(Cc3cccc(Cl)c3)c(=O)c1n2C	none (no result: BRCA1 expr up, PTAP TSG101 blk, TRPML1 inh, IL2 activator, TRPML1 ag, PKM2 act) | HeLa tox inactive
CC(O)c1nc2ccccc2n1Cc1nnc(-c2ccc(Cl)cc2)o1 (stereo not given)	PKM2 act 7.9µM | HeLa tox inactive
O=C(O)c1cc(-c2ccco2)nn1-c1ccc(Cl)cc1	none
COc1ccc(S(=O)(=O)N2CCN(CC(=O)Nc3ccc(Cl)c(C(F)(F)F)c3)CC2)cc1	none (no result: PTAP TSG101 blk, IL2 activator, PKM2 act)
O=S(=O)(NC1CCN(S(=O)(=O)c2c(F)cccc2F)CC1)c1ccc2c(c1)OCCO2	none (no result: TRPML1 inh, TRPML1 ag, PKM2 act) | HeLa tox inactive
Cc1nc2ccn(Cc3ccccc3)c(=O)c2cc1C(=O)N1CCN(c2ccccc2F)CC1	none (no result: PTAP TSG101 blk, IL2 activator, PKM2 act)
COc1ccc(CCC(=O)NCc2ccc3c(c2)CCN3C(=O)c2ccc(Cl)cc2)cc1	none (no result: BRCA1 expr up, PTAP TSG101 blk, IL2 activator, PKM2 act)
Cc1c(C(=O)Nc2cccc(F)c2)sc2nc(-c3cc4ccccc4oc3=O)[nH]c(=O)c12	none (no result: BRCA1 expr up, PTAP TSG101 blk, IL2 activator, PKM2 act)
O=C(C[n+]1ccccc1Cl)c1ccc(I)cc1	none (no result: PTAP TSG101 blk, TRPML1 inh, IL2 activator, PKM2 act)
O=S(=O)(NC1CCN(S(=O)(=O)c2c(F)cccc2F)C1)c1ccc2c(c1)OCCO2 (stereo not given)	none (no result: PTAP TSG101 blk, TRPML1 inh, TRPML1 ag, PKM2 act) | HeLa tox inconclusive
Cc1cc2c(s1)c1cnn(Cc3cccc(F)c3)c(=O)c1n2C	none (no result: BRCA1 expr up, PTAP TSG101 blk, TRPML1 inh, IL2 activator, TRPML1 ag, PKM2 act) | HeLa tox inactive
CCc1nn(CC(=O)NCCOC)c(=O)c2cc3cc(F)ccc3n12	none (no result: BRCA1 expr up, PTAP TSG101 blk, IL2 activator, PKM2 act)
O=c1c(Br)c(N2CCCC2)cnn1-c1ccccc1	BRCA1 expr up inconclusive
O=S(=O)(c1ccc2c(c1)OCCO2)N1CCN(S(=O)(=O)c2ccc(F)cc2F)CC1	none (no result: BRCA1 expr up, PTAP TSG101 blk, TRPML1 inh, IL2 activator, TRPML1 ag, PKM2 act) | HeLa tox inactive
O=C(CCSCc1ccccc1F)N1CCN(c2ccc(F)cc2)CC1	none (no result: BRCA1 expr up, PTAP TSG101 blk, IL2 activator, PKM2 act)
O=C(O)c1cc(-c2ccco2)nn1-c1cccc(Cl)c1	PKM2 act 25µM | HeLa tox inactive
O=S(=O)(NCCCNS(=O)(=O)c1c(F)cccc1F)c1ccc2c(c1)OCCO2	none (no result: TRPML1 inh, TRPML1 ag, PKM2 act) | HeLa tox inactive
CN1C(=O)/C(=C\c2ccc(OC(=O)c3ccco3)cc2)SC1=S	none
CCN1CCc2c(sc(NC(=S)NC(=O)c3cccc(F)c3)c2C(N)=O)C1	none (no result: PTAP TSG101 blk, TRPML1 inh, IL2 activator, PKM2 act)
O=S(=O)(Nc1c(F)cccc1F)c1ccc2c(c1)OCCO2	none
COc1cccc(NC(=O)CSc2nnc(-c3ccc(C)cc3)o2)c1	BRCA1 expr up inconclusive, PKM2 act 1.3µM | HeLa tox inactive
c1ccc2[nH]c(CSc3nnc(-c4ccncc4)o3)nc2c1	PKM2 act 1.8µM | HeLa tox inactive
O=S(=O)(c1cccc(Cl)c1)N1CCN(c2nc(-c3ccccc3)nc3ccccc23)CC1	none (no result: PTAP TSG101 blk, TRPML1 inh, IL2 activator, PKM2 act)
Oc1ccc(C[C@H]2CNC(=S)N2CC2CCCN2C[C@H](Cc2ccc(O)cc2)N2C[C@H](Cc3ccc(O)cc3)N(CC3CCCCCC3)C2=S)cc1 (stereo not given in full)	none (no result: PKM2 act)
Cc1c(C(=O)N2CCOCC2)[nH]c2c1C(=O)CC(c1ccccc1Cl)C2 (stereo not given)	PKM2 act 16µM | HeLa tox inactive
O=S(=O)(c1ccc2c(c1)OCCO2)N1CCN(S(=O)(=O)c2cc(F)c(F)cc2F)CC1	none (no result: BRCA1 expr up, PTAP TSG101 blk, TRPML1 inh, IL2 activator, TRPML1 ag, PKM2 act) | HeLa tox inactive
CCc1ccc(NC(=O)CN(Cc2ccccc2)S(=O)(=O)c2ccc3nc(C)sc3c2)cc1	none (no result: BRCA1 expr up, PTAP TSG101 blk, IL2 activator, PKM2 act)
CCOc1ccc(NC(=O)Nc2nnc(N3CCCCC3C)s2)cc1 (stereo not given)	none (no result: BRCA1 expr up, PTAP TSG101 blk, IL2 activator, PKM2 act)
O=S(=O)(c1ccc2c(c1)OCCO2)C1CCN(S(=O)(=O)c2c(F)cccc2F)CC1	none (no result: BRCA1 expr up, PTAP TSG101 blk, TRPML1 inh, IL2 activator, TRPML1 ag, PKM2 act) | HeLa tox inconclusive
Cc1nc2cc(NCc3ccccc3O)ccc2n1Cc1ccccc1	PKM2 act 5µM | HeLa tox inactive
